Measured values from paper PMC12864922, “TDP-43 directly inhibits mRNA accumulation in neurites through modulation of mRNA stability”.
In all, about 9,900 sequences were measured (“r (bound/input frequency ratio)”: median about 0.7, highest 2% from about 6.5 on). This is one part of a sample in which the highest values are shown more often than they occur.

B1: ENSMUSG00000029636.441|Wasf3 (ssRNA)
RNA: GGGAGUUCUACAGUCCGACGAUCGCUUCGAUAUCCGCAUGCUAGUGGAUGGUUGAGUGGGUGGAUUCAUGAUGGAUGGAUGGAUGGAUGGAUGGAUGGAUGGAUGGAUGAGUGGAUGGAUAAUAGGUUGAUGGGUGGAUAGGUAGAUGAGUGAAUAGAUAGAUAUAGAUCAGUGGGAGGAUUGGAAAGUAGGUGAAUGAAUGGAUGGCAGAUAGAUGGAUCAAUUACAGAUGGAUGGAUGCAUGGAAUAGAUAGGUGGAUGGGUGGUGGCUAGAAGGUGCCUGAGUCUGCACAUCACUGCACUCUCUUGCGGUCGCACUAGUGUGGAAUUCUCGGGUGUCAAGG
B2: ENSMUSG00000029636.445|Wasf3 (ssRNA)
RNA: GGGAGUUCUACAGUCCGACGAUCGCUUCGAUAUCCGCAUGCUAAUGAUGGAUGGAUGGAUGGAUGGAUGGAUGGAUGGAUGGAUGAGUGGAUGGAUAAUAGGUUGAUGGGUGGAUAGGUAGAUGAGUGAAUAGAUAGAUAUAGAUCAGUGGGAGGAUUGGAAAGUAGGUGAAUGAAUGGAUGGCAGAUAGAUGGAUCAAUUACAGAUGGAUGGAUGCAUGGAAUAGAUAGGUGGAUGGGUGGUGGCUAGAAGGUGCCUGAGUCUGCACAUCACUGCACUGAGAAGGCAAAUGAGUACAUUAUACUCUUGCGGUCGCACUAGUGUGGAAUUCUCGGGUGUCAAGG
B3: ENSMUSG00000029636.449|Wasf3 (ssRNA)
RNA: GGGAGUUCUACAGUCCGACGAUCGCUUCGAUAUCCGCAUGCUAUGGAUGGAUGGAUGGAUGAGUGGAUGGAUAAUAGGUUGAUGGGUGGAUAGGUAGAUGAGUGAAUAGAUAGAUAUAGAUCAGUGGGAGGAUUGGAAAGUAGGUGAAUGAAUGGAUGGCAGAUAGAUGGAUCAAUUACAGAUGGAUGGAUGCAUGGAAUAGAUAGGUGGAUGGGUGGUGGCUAGAAGGUGCCUGAGUCUGCACAUCACUGCACUGAGAAGGCAAAUGAGUACAUUAUACUAUUAGCACCAAACCCCAAGCUUCUCUUGCGGUCGCACUAGUGUGGAAUUCUCGGGUGUCAAGG
B4: ENSMUSG00000029636.450|Wasf3 (ssRNA)
RNA: GGGAGUUCUACAGUCCGACGAUCGCUUCGAUAUCCGCAUGCUAGAUGGAUGGAUGAGUGGAUGGAUAAUAGGUUGAUGGGUGGAUAGGUAGAUGAGUGAAUAGAUAGAUAUAGAUCAGUGGGAGGAUUGGAAAGUAGGUGAAUGAAUGGAUGGCAGAUAGAUGGAUCAAUUACAGAUGGAUGGAUGCAUGGAAUAGAUAGGUGGAUGGGUGGUGGCUAGAAGGUGCCUGAGUCUGCACAUCACUGCACUGAGAAGGCAAAUGAGUACAUUAUACUAUUAGCACCAAACCCCAAGCUUCAGUAUCUCUUGCGGUCGCACUAGUGUGGAAUUCUCGGGUGUCAAGG
B5: ENSMUSG00000029636.451|Wasf3 (ssRNA)
RNA: GGGAGUUCUACAGUCCGACGAUCGCUUCGAUAUCCGCAUGCUAUGGAUGAGUGGAUGGAUAAUAGGUUGAUGGGUGGAUAGGUAGAUGAGUGAAUAGAUAGAUAUAGAUCAGUGGGAGGAUUGGAAAGUAGGUGAAUGAAUGGAUGGCAGAUAGAUGGAUCAAUUACAGAUGGAUGGAUGCAUGGAAUAGAUAGGUGGAUGGGUGGUGGCUAGAAGGUGCCUGAGUCUGCACAUCACUGCACUGAGAAGGCAAAUGAGUACAUUAUACUAUUAGCACCAAACCCCAAGCUUCAGUAUUUAGAUCUCUUGCGGUCGCACUAGUGUGGAAUUCUCGGGUGUCAAGG
B6: ENSMUSG00000029636.440|Wasf3 (ssRNA)
RNA: GGGAGUUCUACAGUCCGACGAUCGCUUCGAUAUCCGCAUGCUAUAGGUGGUGGAUGGUUGAGUGGGUGGAUUCAUGAUGGAUGGAUGGAUGGAUGGAUGGAUGGAUGGAUGGAUGAGUGGAUGGAUAAUAGGUUGAUGGGUGGAUAGGUAGAUGAGUGAAUAGAUAGAUAUAGAUCAGUGGGAGGAUUGGAAAGUAGGUGAAUGAAUGGAUGGCAGAUAGAUGGAUCAAUUACAGAUGGAUGGAUGCAUGGAAUAGAUAGGUGGAUGGGUGGUGGCUAGAAGGUGCCUGAGUCUGCACAUCACCUCUUGCGGUCGCACUAGUGUGGAAUUCUCGGGUGUCAAGG
B7: ENSMUSG00000029636.438|Wasf3 (ssRNA)
RNA: GGGAGUUCUACAGUCCGACGAUCGCUUCGAUAUCCGCAUGCUAGUGAAUGGAUGAUAGGUGGUGGAUGGUUGAGUGGGUGGAUUCAUGAUGGAUGGAUGGAUGGAUGGAUGGAUGGAUGGAUGGAUGAGUGGAUGGAUAAUAGGUUGAUGGGUGGAUAGGUAGAUGAGUGAAUAGAUAGAUAUAGAUCAGUGGGAGGAUUGGAAAGUAGGUGAAUGAAUGGAUGGCAGAUAGAUGGAUCAAUUACAGAUGGAUGGAUGCAUGGAAUAGAUAGGUGGAUGGGUGGUGGCUAGAAGGUGCCUGAGCUCUUGCGGUCGCACUAGUGUGGAAUUCUCGGGUGUCAAGG
B8: ENSMUSG00000029636.442|Wasf3 (ssRNA)
RNA: GGGAGUUCUACAGUCCGACGAUCGCUUCGAUAUCCGCAUGCUAGGUUGAGUGGGUGGAUUCAUGAUGGAUGGAUGGAUGGAUGGAUGGAUGGAUGGAUGGAUGAGUGGAUGGAUAAUAGGUUGAUGGGUGGAUAGGUAGAUGAGUGAAUAGAUAGAUAUAGAUCAGUGGGAGGAUUGGAAAGUAGGUGAAUGAAUGGAUGGCAGAUAGAUGGAUCAAUUACAGAUGGAUGGAUGCAUGGAAUAGAUAGGUGGAUGGGUGGUGGCUAGAAGGUGCCUGAGUCUGCACAUCACUGCACUGAGAAGCUCUUGCGGUCGCACUAGUGUGGAAUUCUCGGGUGUCAAGG
B9: ENSMUSG00000029636.439|Wasf3 (ssRNA)
RNA: GGGAGUUCUACAGUCCGACGAUCGCUUCGAUAUCCGCAUGCUAGGAUGAUAGGUGGUGGAUGGUUGAGUGGGUGGAUUCAUGAUGGAUGGAUGGAUGGAUGGAUGGAUGGAUGGAUGGAUGAGUGGAUGGAUAAUAGGUUGAUGGGUGGAUAGGUAGAUGAGUGAAUAGAUAGAUAUAGAUCAGUGGGAGGAUUGGAAAGUAGGUGAAUGAAUGGAUGGCAGAUAGAUGGAUCAAUUACAGAUGGAUGGAUGCAUGGAAUAGAUAGGUGGAUGGGUGGUGGCUAGAAGGUGCCUGAGUCUGCACUCUUGCGGUCGCACUAGUGUGGAAUUCUCGGGUGUCAAGG
B10: ENSMUSG00000029636.446|Wasf3 (ssRNA)
RNA: GGGAGUUCUACAGUCCGACGAUCGCUUCGAUAUCCGCAUGCUAGAUGGAUGGAUGGAUGGAUGGAUGGAUGGAUGGAUGAGUGGAUGGAUAAUAGGUUGAUGGGUGGAUAGGUAGAUGAGUGAAUAGAUAGAUAUAGAUCAGUGGGAGGAUUGGAAAGUAGGUGAAUGAAUGGAUGGCAGAUAGAUGGAUCAAUUACAGAUGGAUGGAUGCAUGGAAUAGAUAGGUGGAUGGGUGGUGGCUAGAAGGUGCCUGAGUCUGCACAUCACUGCACUGAGAAGGCAAAUGAGUACAUUAUACUAUUACUCUUGCGGUCGCACUAGUGUGGAAUUCUCGGGUGUCAAGG

target: TDP-43 (Homo sapiens, UniProt Q13148 1-414); assay: RNA Bind-n-Seq with designed 260-mer pool; 25 mM Tris-HCl, 150 mM KCl, 3 mM MgCl2, BSA (printed 500 mg/mL), 20 units/mL SUPERase IN; pH not stated; 500 nM RNA pool, 1 h, 4 C; TDP-43 5, 50, 500 nM; high values mean tight binding; conditions: protein: recombinant; tags: SBP (GST cleaved off with PreScission; pGEX-GST-SBP)
Method in brief: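 Binding (R) is the ratio of each oligo's mapped-read-normalized abundance in the bound fraction to its abundance in the input. To obtain it, SBP-tagged recombinant TDP-43 (5, 50 or 500 nM) on streptavidin beads was incubated with 500 nM of an in vitro-transcribed 260-nt 3′ UTR oligo pool for 1 h at 4 °C in 25 mM Tris-HCl, 150 mM KCl, 3 mM MgCl2, BSA and SUPERase IN. The RNA retained after washing was released with biotin, then reverse transcribed, amplified by PCR and sequenced.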

Chain of TDP-43 (Q13148 whole entry): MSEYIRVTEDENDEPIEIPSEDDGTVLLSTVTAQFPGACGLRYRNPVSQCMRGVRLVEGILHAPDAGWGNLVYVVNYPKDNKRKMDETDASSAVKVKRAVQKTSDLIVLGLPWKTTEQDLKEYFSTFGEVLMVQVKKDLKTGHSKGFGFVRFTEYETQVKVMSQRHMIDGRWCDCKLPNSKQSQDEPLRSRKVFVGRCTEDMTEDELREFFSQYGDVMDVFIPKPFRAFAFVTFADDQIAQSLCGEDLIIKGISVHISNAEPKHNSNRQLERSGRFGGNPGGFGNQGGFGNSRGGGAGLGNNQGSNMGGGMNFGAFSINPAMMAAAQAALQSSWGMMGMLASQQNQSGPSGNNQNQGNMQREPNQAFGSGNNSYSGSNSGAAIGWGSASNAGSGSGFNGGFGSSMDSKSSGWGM

Binder	binding signal
B1	7.11 R (bound/input frequency ratio)
B2	5.13 R (bound/input frequency ratio)
B3	6.51 R (bound/input frequency ratio)
B4	6.13 R (bound/input frequency ratio)
B5	4.65 R (bound/input frequency ratio)
B6	7.49 R (bound/input frequency ratio)
B7	8.37 R (bound/input frequency ratio)
B8	5.86 R (bound/input frequency ratio)
B9	5.9 R (bound/input frequency ratio)
B10	4.56 R (bound/input frequency ratio)
